This assay deals with Calmodulin-1 (Homo sapiens) (UniProt P0DP23). Nature of the assay: small molecules binding calmodulin-1 with EGTA – biochemical, small-molecule microarray, Cy5-labelled CALM1, profiling panel (AID 1111).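 Also: labelled calmodulin applied in Tris saline Tween buffer holding calcium plus EGTA and DTT.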 The conditions noted are these: Cy5-CALM1 binding fluorescence, higher = more signal.
Turning to `CCOC(=O)[C@H](Cc1ccccc1)NC(=O)CCC1CC(OC(=O)NCc2cccc3ccccc23)CC2(CCCC(COC(=O)NCc3ccc4c(c3)OCO4)O2)O1` (stereo partly drawn), the composite z-score is -0.29.

In turn, `COc1cccc([C@H]2Oc3ccc(OC)cc3C(=NO[C@@H](C)c3cc(-c4c(C)cc(C)cc4C)no3)[C@@H]2O)c1` displayed a composite z-score of -0.831.

For `CC(=O)OC[C@H]1O[C@H](C#CCCc2ccccc2)C=C[C@@H]1OC(C)=O`, the composite z-score was -0.288.

For the compound `CC(C)=NO[C@@H](C)c1cn([C@H](CO)Cc2ccccc2)nn1`, the composite z-score was -0.03.

Compound `COC(=O)C(C(=O)OC)C1CCCC(=O)C1` (stereo not drawn) came in with a composite z-score of -0.385.

Regarding `COC(=O)CC=C[C@@H](C)[C@@H](C=NOC[C@@H](C)[C@H](OCc1ccccc1)C(C)C)OC`, the composite z-score was -0.481.

Consider `COc1ccc(O[C@H]2C=C[C@@H](c3ccccc3)O[C@@H]2COC(=O)NCc2cccc3ccccc23)cc1`, for which the composite z-score was -0.413.

`CC(C)CON=C1C[C@@H](O)[C@@H](O)[C@@H]2[C@@H]3C(=O)N(C(C)(C)C)C(=O)[C@@H]3CC[C@@H]12` showed a composite z-score of -1.39.

For `CON=C(C)CCN1CCCCc2nc(C)c(C)cc21`, the composite z-score is -0.327.

In turn, `O=C1[C@H]2[C@H]3[C@H](O)[C@H](O)CC(=NO[C@@H]4O[C@H](CO)[C@@H](O)[C@H](O)[C@H]4O)[C@@H]3CC[C@H]2C(=O)N1C[C@@H]1CCCO1` showed a composite z-score of -0.158.

With `CCN1C(=O)[C@H]2[C@@H]3C(=CC[C@H]2C1=O)C(=O)[C@H]1O[C@H]1[C@H]3O`, the composite z-score was -0.575.

Take `CC=CC1=C(CO)[C@H](O)[C@H]2O[C@H]2[C@@H]1O`: the composite z-score is -0.849.

With `CC(=O)OC[C@H]1O[C@H](CC=NOC[C@@H](O)[C@H]2O[C@@H]3OC(C)(C)O[C@@H]3[C@H]2O)C=C[C@@H]1OC(C)=O`, the composite z-score came out at 0.699.

Values taken from PubChem BioAssay.
